# MITF TRPM1 inh: reduces MITF-dependent TRPM1 promoter luciferase signal; SK-MEL-5 TRPM1 promoter luciferase, 24 h; inhibition, % at 12.5 µM; actives 0.83% (n = 330,000);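 active = mean inhibition across replicates of 60% or more, whatever share of single replicates reaches that level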
# KKLEB tox: reduces viability of KKLEB cystic fibrosis airway cells. KKLEB CF airway cells viability, ATPlite luminescence, overnight; stronger effect = lower value; cells stimulated with P. aeruginosa culture filtrate. activity change (cytotoxicity), % at 5 µM. actives 0.36% (n = 360,000);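 active = corrected activity change at or below -50% at 5 µM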
# ABHD5-PLIN5 inh: blocks binding of human ABHD5 to perilipin-5 | Q00G26+Q8WTS1 | Split G. princeps luciferase complementation, luminescence, 4 h | inhibition, % at 4 µM | actives 0.78% (n = 360,000) | AID 602281;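 active = inhibition above the mean inhibition across every tested compound plus 3 SD, cut at about 22% in these data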;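 note: 0% = DMSO only wells and the 100% control is not disclosed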
# Target sequence (Q00G26 whole entry, looked up): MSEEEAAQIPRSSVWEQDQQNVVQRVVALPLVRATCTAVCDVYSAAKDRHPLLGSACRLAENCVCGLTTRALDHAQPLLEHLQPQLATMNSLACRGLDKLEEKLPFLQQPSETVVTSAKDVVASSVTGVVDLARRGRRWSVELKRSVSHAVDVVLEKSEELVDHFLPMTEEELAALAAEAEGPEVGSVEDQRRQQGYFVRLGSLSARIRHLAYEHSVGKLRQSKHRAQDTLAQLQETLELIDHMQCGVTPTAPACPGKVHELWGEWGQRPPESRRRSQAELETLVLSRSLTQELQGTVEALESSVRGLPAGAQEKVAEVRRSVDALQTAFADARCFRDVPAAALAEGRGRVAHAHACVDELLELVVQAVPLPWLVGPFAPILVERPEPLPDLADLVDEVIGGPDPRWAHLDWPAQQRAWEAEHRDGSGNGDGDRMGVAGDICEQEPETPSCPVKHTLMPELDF
# Target sequence (Q8WTS1 whole entry, looked up): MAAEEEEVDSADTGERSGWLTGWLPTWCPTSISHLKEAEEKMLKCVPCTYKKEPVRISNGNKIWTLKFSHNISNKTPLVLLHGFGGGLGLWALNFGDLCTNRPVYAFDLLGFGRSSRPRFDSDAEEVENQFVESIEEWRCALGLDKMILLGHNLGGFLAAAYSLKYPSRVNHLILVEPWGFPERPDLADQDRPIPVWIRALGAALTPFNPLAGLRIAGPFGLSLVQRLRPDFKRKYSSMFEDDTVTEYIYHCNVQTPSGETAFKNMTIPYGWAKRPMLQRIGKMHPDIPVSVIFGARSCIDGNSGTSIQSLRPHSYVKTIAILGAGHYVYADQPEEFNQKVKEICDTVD
# CF NFkB inh: cystic fibrosis NF-kB activation inhibition; inhibition, % at 5 µM; AID 588850; actives 0.86% (n = 360,000); KKLEB NF-kB-GFP reporter, PAF-induced, GFP fluorescence overnight;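 active = at least 50% inhibition at 5 µM, scaled per plate between neutral and stimulator controls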;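 note: PAF is a Pseudomonas aeruginosa culture filtrate used as stimulus; plate controls were PAF-stimulated DMSO wells for no effect and unstimulated DMSO wells for full effect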
# Peg3 prom inh: reduces Peg3 promoter-driven luciferase expression in HeLa; AID 588405; inhibition, % at 20 µM; actives 1.7% (n = 360,000); HeLa PEG-Prom luciferase reporter, luminescence, overnight;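 active = inhibition of at least 50% at 20 µM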
# HIF-2a inh: inhibitors of HIF-2a. 786-0 RCC cells HIF-2a reporter, luciferase luminescence, overnight. inhibition, % at 18.8 µM. actives 0.72% (n = 360,000);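 active = inhibition of the luminescence signal of 40% or more relative to plate controls, in a single-dose primary screen at 18.75 µM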
# * marks the source's active call; other numbers are inactive results; · = no result shown. An excerpt weighted towards active compounds, which were near 3.1% of everything screened.
SMILES,MITF TRPM1 inh,KKLEB tox,ABHD5-PLIN5 inh,CF NFkB inh,Peg3 prom inh,HIF-2a inh
COc1cc(O)c(C(CC(=O)N2CCCC(C)C2)c2cc(OC)c(OC)c(OC)c2)c(OC)c1 (centres undefined),-1.2,3.4,7.4,9.4,0.9,14.1
CC(C)(C)c1ccc(C(=O)Nc2ccc(Cl)cc2)cc1,-107.1,-0.9,-5.1,-24.0,-183.4,-174.9
CC(=O)c1c(C)[nH]c(C(=O)N2CCc3ccccc32)c1C,3.4,-0.6,0.4,-10.3,7.8,2.7
Cc1cc(C)n(CCC(=O)N/N=C/c2ccc(O)cc2)n1,-14.7,-3.5,-2.4,-9.5,0.9,7.9
O=C(NCc1ccco1)c1ccc(-c2ccc3nccn3c2)cc1,·,-11.5,22.2*,28.3,6.0,-25.4
CCN1C(=O)[C@H]2[C@@H](c3ccc(C(F)(F)F)cc3)N[C@]3(CCCN(CC4CCCCC4)C3=O)[C@H]2C1=O,·,6.3,3.5,11.7,1.9,14.7
CC(=O)NC(c1cccc([N+](=O)[O-])c1)c1ccc2cccnc2c1O (centres undefined),43.5,-0.9,0.9,0.6,41.0,10.2
Oc1c(CN2CCN(c3ccccc3)CC2)cc(Br)c2cccnc12,87.5*,-3.9,-4.9,2.7,37.8,16.9
COc1ccccc1-c1oc2ccccc2c1C#CC1(O)CCCCC1,-9.6,-0.9,-11.1,-0.4,4.7,27.1
CC1=NN(c2nc3ccccc3[nH]2)C(=O)C1Cc1ccccc1 (centres undefined),·,-52.2*,4.6,50.9*,-3.3,-104.4
CCOc1ccc(-n2nc3ccc(N)cc3n2)cc1,23.6,-19.9,5.9,1.0,-111.5,35.5
COc1cccc(NCc2cc3c(C(C)(C)C)nn(-c4ccccc4)c3[nH]c2=O)c1,3.4,15.3,-0.9,-19.5,-9.0,2.4
CCOc1ccc(S(=O)(=O)Nc2nc3ccccc3nc2N2CCN(C)CC2)cc1,-9.6,-7.6,14.0,-4.1,-9.6,-38.6
Brc1ccc(NCc2cccc3ccccc23)nc1,-27.1,1.0,-5.0,-21.3,-53.0,-125.7
COc1cc2nc(N(CCCN(C)C)C(=O)c3ccc(S(=O)(=O)N4CCc5ccccc54)cc3)sc2cc1OC,4.9,-5.1,2.3,-4.5,-15.3,5.7
CCN(CC)CCCNc1nc2ccccc2c2[nH]c3ccc(OC)cc3c12,102.0*,-16.9,-1.5,13.0,99.3*,35.1
CCCC(=O)N1CCC1(C)C(=O)Nc1ccc2nc(C)ccc2c1 (centres undefined),·,-4.3,1.3,-19.4,-34.2,-96.1
O=S(=O)(c1cnc(Cl)c(Cl)c1)N1CCCc2ccccc21,-5.3,14.2,1.4,-8.2,51.5*,21.5
Cc1ccccc1NC(=O)c1ccc(N/N=C/c2ccccc2O)c([N+](=O)[O-])c1,4.1,-9.8,0.2,2.6,21.3,8.5
Cc1cccc(N2CCN(C(=O)CCC(=O)N3Cc4ccccc4Oc4ncccc43)CC2)c1C,8.6,-0.3,12.8,7.3,19.3,22.7
OC(CNC1CCCCCC1)COc1cccc2ccccc12 (centres undefined),-21.5,-7.7,3.9,25.7,91.8*,10.3
CC(/C=C/c1ccccc1F)=N\NC(=O)c1ccccc1,-56.2,-4.2,6.1,-0.5,-243.6,-132.9
CN1CCN(c2ccccc2NC(=O)c2ccc([N+](=O)[O-])o2)CC1,79.0*,-15.1,0.2,32.3,61.0*,-0.7
Cc1[nH]c(=O)c(C#N)cc1-c1csc(-c2ccccc2)n1,30.8,3.6,-7.7,-28.2,59.8*,18.3
CCOC(=O)c1cc2c(=O)n3cccc(C)c3nc2n(Cc2ccco2)c1=NC(=O)c1ccc(C)cc1,10.6,-7.3,-6.6,5.9,-13.4,18.9
SMILES,MITF TRPM1 inh,KKLEB tox,ABHD5-PLIN5 inh,CF NFkB inh,Peg3 prom inh,HIF-2a inh
Cc1sc2ncnc(N3CCC(C(=O)N(C)CC(=O)Nc4ccc(Cl)c(C(F)(F)F)c4)CC3)c2c1C,7.2,-26.1,-8.3,49.4,64.4*,9.0
CN(CCC1CCOCC1)C(=O)C1CCC(=O)N(CCc2ccccc2)C1 (centres undefined),1.8,6.5,-7.0,-2.6,9.1,4.8
CS(=O)(=O)c1ccc(NC(=O)c2cccc(-n3cnnn3)c2)cc1,4.9,5.2,-11.7,17.6,5.4,8.0
CCCCCn1c(=NC(=O)c2cccnc2)c(C#N)cc2c(=O)n3cccc(C)c3nc21,13.8,0.8,4.5,-46.4,55.8*,20.1
CCCc1cnc(Nc2nc(C(N)Cc3ccc(OC)cc3)cs2)nc1 (centres undefined),·,-18.4,16.1,10.1,99.7*,-11.4
Cc1nc2sc(-c3ccccc3)cc2c(=O)n1N,45.1,-10.9,11.2,-38.3,58.0*,12.9
CCc1nc2c(OCC(=O)c3ccc(F)cc3)cccn2c1N(C)C(=O)c1ccc(OC)cc1,·,-1.1,-6.5,2.2,-25.3,-57.0
Cc1ccc(NC(=O)c2csc(-c3ccccc3)c2C)cc1,15.7,-53.9*,-5.4,7.4,29.7,18.3
O=C(COc1ccc(/C=N/NC(=O)c2cc3ccccc3o2)cc1Br)Nc1ccccc1,93.2*,-50.7*,4.3,50.9*,99.1*,-234.4
CC[n+]1c(C)sc2c3ccsc3ccc21,6.9,8.8,-10.3,-23.8,17.6,15.4
CC(C)C[C@H]1CNC(=S)N1CC1CCCN1C[C@H](Cc1ccccc1)N1C[C@H](Cc2ccc(O)cc2)N(CC2CCCCC2)C1=S (some centres undefined),26.3,-12.3,1.8,33.3,59.0*,-5.2
O=C(COc1ccc(S(=O)(=O)N2CCCC2)cc1)N1CCN(c2ccccc2F)CC1,6.6,-1.3,2.4,9.7,6.4,7.7
CN(C)CCCN(C(=O)c1ccc(Cl)s1)c1nc2cc3c(cc2s1)OCO3,82.8*,4.0,9.8,2.9,-28.4,-37.1
Cc1ccc(Cn2nc(C)c(NC(=O)CSc3nc4c(c(C(F)(F)F)n3)CCc3ccccc3-4)c2C)cc1,-10.6,5.5,-0.8,13.1,50.1*,12.9
COC(=O)c1ccc(CNC(=O)Cn2cnc3c(OCc4ccccc4)ncnc32)cc1,2.6,2.4,1.8,-25.4,83.8*,-6.0
CCC(=O)N1CCN(c2ccc(Cl)cc2NC(=O)c2ccc([N+](=O)[O-])o2)CC1,66.8*,-11.7,-0.1,6.1,18.8,-6.9
CCN1CCN(c2cc(SC(C)C)nc(-c3ccc(OC)cc3)n2)CC1,-3.0,-5.4,20.1,1.0,53.1*,7.7
CCCCNc1c(-c2ccc(OC)c(SC3CCCCC3)c2)nc2cc(C)ccn12,4.6,-3.5,-1.7,27.9,56.2*,-17.5
COc1cc(OC)nc(Nc2nc(C(N)Cc3ccc(F)cc3)cs2)n1 (centres undefined),·,-20.0,-2.2,25.4,95.7*,15.2
CCN(CC(=O)Nc1cc(Cl)ccc1C)C(=O)C1CCN(c2ncnc3sc(C)c(C)c23)CC1,·,-13.8,9.8,41.8,65.7*,10.5
